{
  "source": "the OligoGym collection",
  "assay_in_all_cases": "pooled miR-30 sensor sort-seq; sequence = guide strand",
  "conditions_in_all_cases": "shRNA",
  "key": {"CNN2": {"molecular_target": "CNN2"}, "CNOT1": {"molecular_target": "CNOT1"}, "CNGB1": {"molecular_target": "CNGB1"}},
  "data": [
    {"sequence": "TAGCACTCTCTCCACTGTCCTT", "values": [
      {"measurement": "sensor-assay potency score (higher = more potent)", "setting": "CNN2", "result": -0.91}
    ]},
    {"sequence": "TTTCTTTTGTGAATACTTCCTG", "values": [
      {"measurement": "sensor-assay potency score (higher = more potent)", "setting": "CNN2", "result": 0.659}
    ]},
    {"sequence": "TCATATTTGGACAGGAGCCGGT", "values": [
      {"measurement": "sensor-assay potency score (higher = more potent)", "setting": "CNN2", "result": -0.85}
    ]},
    {"sequence": "TTGCGTTTGGTCCACAGTCGTA", "values": [
      {"measurement": "sensor-assay potency score (higher = more potent)", "setting": "CNN2", "result": -1.13}
    ]},
    {"sequence": "TTGGACAGGAGCCGGTTCTTGA", "values": [
      {"measurement": "sensor-assay potency score (higher = more potent)", "setting": "CNN2", "result": -0.733}
    ]},
    {"sequence": "TATCTCTTTACTAAAGTGCTGG", "values": [
      {"measurement": "sensor-assay potency score (higher = more potent)", "setting": "CNOT1", "result": -0.169}
    ]},
    {"sequence": "TTGAAATCCAGGATGGTCCAGT", "values": [
      {"measurement": "sensor-assay potency score (higher = more potent)", "setting": "CNOT1", "result": 0.513}
    ]},
    {"sequence": "TAGGTGAAGATCATACTGCTGC", "values": [
      {"measurement": "sensor-assay potency score (higher = more potent)", "setting": "CNOT1", "result": 0.544}
    ]},
    {"sequence": "TTTGAACTTGCAGCAGAGCATG", "values": [
      {"measurement": "sensor-assay potency score (higher = more potent)", "setting": "CNGB1", "result": -1.2}
    ]},
    {"sequence": "TATTTCACATTATCTCACGGAG", "values": [
      {"measurement": "sensor-assay potency score (higher = more potent)", "setting": "CNN2", "result": -0.296}
    ]},
    {"sequence": "TTCCTTTAGCTCTTCAACCTTT", "values": [
      {"measurement": "sensor-assay potency score (higher = more potent)", "setting": "CNOT1", "result": -0.326}
    ]},
    {"sequence": "TTGATGAAGTTGGACAGGTTTT", "values": [
      {"measurement": "sensor-assay potency score (higher = more potent)", "setting": "CNN2", "result": -0.865}
    ]},
    {"sequence": "TAGTAGGTCTGTCCGGCGGTGG", "values": [
      {"measurement": "sensor-assay potency score (higher = more potent)", "setting": "CNGB1", "result": -0.909}
    ]},
    {"sequence": "TGGCTGGCACACTTGTTCGTGC", "values": [
      {"measurement": "sensor-assay potency score (higher = more potent)", "setting": "CNN2", "result": -1.46}
    ]},
    {"sequence": "TACAGTTAAATACTTCTCGTTC", "values": [
      {"measurement": "sensor-assay potency score (higher = more potent)", "setting": "CNOT1", "result": -0.0593}
    ]},
    {"sequence": "TGTCACACTTGTCGGTTCCCAG", "values": [
      {"measurement": "sensor-assay potency score (higher = more potent)", "setting": "CNN2", "result": -0.793}
    ]},
    {"sequence": "TAGAGATGCCTTCTCGTGCCGT", "values": [
      {"measurement": "sensor-assay potency score (higher = more potent)", "setting": "CNN2", "result": -0.0875}
    ]},
    {"sequence": "TAGCTTGTTCATGAGTGTGCAT", "values": [
      {"measurement": "sensor-assay potency score (higher = more potent)", "setting": "CNN2", "result": -0.436}
    ]},
    {"sequence": "TACATCAGGTTGGTCAGCGGGT", "values": [
      {"measurement": "sensor-assay potency score (higher = more potent)", "setting": "CNGB1", "result": -0.543}
    ]},
    {"sequence": "TGTAGCTTGTTCATGAGTGTGC", "values": [
      {"measurement": "sensor-assay potency score (higher = more potent)", "setting": "CNN2", "result": 0.544}
    ]},
    {"sequence": "TAACTTTAAGTCATGCTCCTGA", "values": [
      {"measurement": "sensor-assay potency score (higher = more potent)", "setting": "CNOT1", "result": 0.328}
    ]},
    {"sequence": "TTGACTGGCAGCACTGAACGGG", "values": [
      {"measurement": "sensor-assay potency score (higher = more potent)", "setting": "CNN2", "result": -0.107}
    ]},
    {"sequence": "TTTCTTCCGGAGTAACTTCTGA", "values": [
      {"measurement": "sensor-assay potency score (higher = more potent)", "setting": "CNGB1", "result": -0.522}
    ]},
    {"sequence": "TAGGACATACATCAGGTTGGTC", "values": [
      {"measurement": "sensor-assay potency score (higher = more potent)", "setting": "CNGB1", "result": 0.2}
    ]},
    {"sequence": "TTGAACTTGCAGCAGAGCATGT", "values": [
      {"measurement": "sensor-assay potency score (higher = more potent)", "setting": "CNGB1", "result": -0.734}
    ]},
    {"sequence": "TCGCATGTCCTTTTTGTCCGTA", "values": [
      {"measurement": "sensor-assay potency score (higher = more potent)", "setting": "CNGB1", "result": -0.378}
    ]},
    {"sequence": "TTGGACAGGTTTTCTAGCTGGT", "values": [
      {"measurement": "sensor-assay potency score (higher = more potent)", "setting": "CNN2", "result": 0.325}
    ]},
    {"sequence": "TTCTTTTGTGAATACTTCCTGA", "values": [
      {"measurement": "sensor-assay potency score (higher = more potent)", "setting": "CNN2", "result": -0.256}
    ]},
    {"sequence": "TCTGTTGGTCTGAAGGTCCTAG", "values": [
      {"measurement": "sensor-assay potency score (higher = more potent)", "setting": "CNN2", "result": 0.303}
    ]},
    {"sequence": "TTGGTATCATAGATGTGCCGCC", "values": [
      {"measurement": "sensor-assay potency score (higher = more potent)", "setting": "CNN2", "result": -0.285}
    ]}
  ]
}
